# Assay results from PubChem BioAssay AID504832 (National Center for Advancing Translational Sciences (NCATS), 2011).
# About 18,000 (5.8%) of roughly 310,000 compounds were called active. Not shown: some 22% with an inconclusive outcome. Only a selection was taken, and actives are over-represented in it overall. Values without a mark were called inactive. The call rests on the fitted dose curve; in most records, active means well fitted inhibition curve with a large enough effect; inconclusive means small, poorly fitted or top-dose-only effect, or another doubt; inactive means no such curve, though single readings can be large or run the other way.
# Experiment: Primary qHTS for delayed death inhibitors of the malarial parasite plastid, 48 hour incubation
# Conditions: P. falciparum luciferase growth in erythrocytes; series mostly up to 28.7 µM; activity change, negative = inhibition: at the top concentration
# How it was run: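 Erythrocytes infected with P. falciparum carrying an integrated firefly luciferase reporter (2% hematocrit, 0.1% parasitemia final) were exposed to compounds in RPMI 1640 with 0.5% Albumax at 37 C, 5% CO2. Growth inhibition was scored as reduced luminescence.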
# On the % scale 0 is the no-effect control and ±100 the full control effect; potency means the concentration at half of the fitted maximal effect.
Compound,Potency,"activity change, negative = inhibition"
C=CCN1CN(S(=O)(=O)c2ccc(OC)cc2)c2nc3ccccc3nc21,–,-20.2%
Cc1ccc(CN(CC(=O)NCC2CCCO2)S(=O)(=O)c2ccc(C)cc2)cc1 (stereo not drawn),–,6.34%
O=C(CN1CCN(c2nc(-c3ccccc3)cs2)CC1)NCc1ccc2c(c1)OCO2,–,-11.5%
Cc1n[nH]c(=O)c2c(NC(=O)COC(=O)c3ncc(Cl)c(Cl)c3Cl)oc(C)c12,–,77.2%
Cc1ccc(S(=O)(=O)N(C)c2ccc(OCC(=O)OCC(=O)N(CC#N)c3ccccc3)cc2)cc1,–,-18.1%
CC(CC(=O)N1CCN(c2ccccc2)CC1)c1ccccc1 (stereo not drawn),–,-0.834%
Cc1ccc2nc(SCC(=O)N3CC(C)OC(C)C3)nc(=O)n2c1 (stereo not drawn),–,-18.9%
CC(Oc1ccccc1)C(=O)Nc1c2c(nn1-c1ccccc1)CS(=O)C2 (stereo not drawn),–,5.06%
CCCc1nc2ccccc2c(=O)n1/N=C/c1ccc(O)c(O)c1,–,0%
Cc1cc2oc(=O)cc(CN3CCN(S(=O)(=O)c4cccs4)CC3)c2cc1C(C)C,10.4 µM (active),–
O=C(NNC(=O)c1ccc(-n2cncn2)c([N+](=O)[O-])c1)c1ccccc1,–,-10.8%
CN1C(=O)c2ccc(C(=O)Nc3ccc(Br)cn3)cc2C1=O,–,0.546%
Oc1c(C(c2ccccn2)N2CCOCC2)ccc2cccnc12 (stereo not drawn),9.28 µM (active),–
Cc1ccnc(N2C(=O)c3ccc([N+](=O)[O-])cc3C2=O)c1,–,-3.81%
COc1ccc(C2Nc3ccccc3C(=O)N2Cc2ccccc2)cc1Cn1nnc2ccccc21 (stereo not drawn),3.7 µM (active),–
CCOc1ccc(NC(=O)CCC(=O)NNC(=O)NC2CCCCC2)cc1,–,-21.8%
CC(C)CN(C(=O)Cn1c(=O)cnc2ccccc21)C1CCS(=O)(=O)C1 (stereo not drawn),–,13.7%
NS(=O)(=O)c1cccc(NC(=O)CN2CCCc3ccccc32)c1,–,-0.755%
CCC(c1nnnn1C1CCCC1)N1CCN(C(=O)c2ccco2)CC1 (stereo not drawn),8.28 µM (active),–
COc1ccc(CNC(=O)CN2CCC(n3nnc4cc(F)ccc43)CC2)cc1,–,-23.1%
O=C(CNC(=O)OCc1ccccc1)NC1CCCCNC1=O (stereo not drawn),–,0.406%
CCN(Cc1ccccc1)S(=O)(=O)c1cc2c3c(c1)CCN3C(=O)CC2,–,-3.66%
COCCCn1c2nc3ccccc3nc2c2c(=O)n(Cc3ccc(Cl)cc3)c(C)nc21,–,-3.86%

Compound,Potency,"activity change, negative = inhibition"
O=C1Nc2ccc(Br)cc2/C1=N/N=C/C1=C(N2CCOCC2)C(=C\c2ccccc2)/CC1,–,-20.2%
Cc1cc(C)cc(NC(=O)COc2coc(CN3CCN(c4ccccc4)CC3)cc2=O)c1,13.1 µM (active),–
CCCCCn1c(=O)[nH]c2cc(C(=O)NCCCN3CCCCC3C)ccc2c1=O (stereo not drawn),9.28 µM (active),–
CCOc1cccc(=NC2CCCCC2)c2c(C)[nH]c(C)c12,2.33 µM (active),–
Cc1ccc(S(=O)(=O)CCC(=O)OCC(=O)N(C)C2CCS(=O)(=O)C2)cc1 (stereo not drawn),–,-27.9%
COC(=O)CN(C(=S)Nc1ccc(Cl)cc1)C1CC(=O)N(c2ccc(OC)cc2)C1=O (stereo not drawn),–,-15%
CCn1c(=O)c(=O)[nH]c2c(=O)oc3ccc(S(=O)(=O)Nc4ccc(OC)cc4)cc3c21,–,4.83%
N[C@@H](Cc1ccccc1)C(=O)N1CCOCC1,–,23.4%
CCOc1ccc(CN2CCN(Cc3ccc4cc(F)ccc4n3)CC2CCO)cc1 (stereo not drawn),–,7.78%
CCc1ccc(OCC(=O)N(Cc2ccccc2)C2CCS(=O)(=O)C2)cc1 (stereo not drawn),–,-17.9%
COc1ccc(C)cc1NC(=O)NCc1ccccn1,–,-13% [at 5.75 µM]
COc1ccc(/C=C(/NC(=O)c2ccccc2)C(=O)Nc2cccc(C(=O)O)c2)cc1,–,2.11%
CCCNC(=S)N1CCC(NC(=O)c2ccc(OC)cc2)CC1,–,33.9%
OCCNc1nc2ccccc2n1-c1ncnc2sc3c(c12)CCC3,6.57 µM (active),–
O=C(c1ccccc1)c1ccc(OCC(O)CN2CCCC2)cc1 (stereo not drawn),–,4.24%
COc1ccc(NC(=O)[C@H](NC(=O)[C@@H]2Cc3ccccc3CN2)c2ccccc2)cc1,–,-16.2%
C=CCC(NCc1ccco1)c1ccc(OC)cc1 (stereo not drawn),–,-2.5%
COc1ccc(C2C(C(C)=O)=C(O)C(=O)N2Cc2cccnc2)cc1 (stereo not drawn),–,9.53%
Cn1c(SCC(=O)Nc2cccc(O)c2)nnc1-c1ccc(S(=O)(=O)N2CCOCC2)cc1,–,7.1%
COc1ccc(C)cc1N(CC(=O)NC(C)c1ccccc1)S(C)(=O)=O (stereo not drawn),–,-4.34%
O=C1C(Cc2ccc(O)cc2)NC(=S)N1Cc1ccccc1 (stereo not drawn),2.94 µM (active),–
O=C(COC(=O)c1ncc(Cl)c(Cl)c1Cl)NNC(=O)c1ccccc1,–,27.4%
O=C(OCCN1C(=O)c2ccccc2C1=O)Oc1ccccc1,–,9.7%

Compound,Potency,"activity change, negative = inhibition"
O=S(=O)(c1ccccc1)N(Cc1cccc(F)c1)c1ccccc1,–,-19.3%
CC(Oc1ccccc1)C(=O)Nc1oc(-c2ccco2)c(-c2ccco2)c1C#N (stereo not drawn),–,33.3%
CC(C)Nc1ncnc2c1nnn2Cc1ccccc1,–,-4.05%
COCCN(C(=O)CCC(=O)Nc1nccs1)C(C(=O)NCCC(C)C)c1ccc(F)cc1 (stereo not drawn),–,-3.76%
CCOC(=O)c1cccc(NC(=O)CN(c2ccc(C)cc2)S(=O)(=O)c2c(C)noc2C)c1,8.28 µM (active),–
COc1ccc(C2Nc3ccccc3C(=O)N2c2ccc(F)cc2)cc1Cn1nnc2ccccc21 (stereo not drawn),6.57 µM (active),–
CCCNC(=O)COc1coc(CN2CCN(Cc3ccccc3)CC2)cc1=O,–,6.97%
CN(C)C(=O)Oc1ccc2c(c1)O/C(=C\c1ccccc1)C2=O,–,101%
CCOC(=O)c1sc2nc(CSc3ccccc3)[nH]c(=O)c2c1C,–,33.8%
COc1ccc(CCNC(=O)c2nnc(CS(=O)(=O)c3ccccc3)o2)cc1OC,2.33 µM (active),–
O=[N+]([O-])c1cc([N+](=O)[O-])c2cccnc2c1O,–,-13.4%
O=C(c1cnc(Cl)c(Cl)c1)N1CCN(S(=O)(=O)c2ccc(F)cc2)CC1,–,-5.82%
C[C@H](NC(=O)OC(C)(C)C)c1nnc(SCC(=O)Nc2ccc(Br)cc2)o1,–,-5.28%
CCCc1cc(-c2n[nH]c(=S)n2Cc2ccccc2)cs1,–,15%
CC(C)CNS(=O)(=O)c1ccc(CCC(=O)NCc2ccc(Cl)cc2)cc1,–,-15.5%
CC1C(=O)N2CCCc3cc(S(=O)(=O)NCc4ccc(F)cc4)cc1c32 (stereo not drawn),–,-1.55%
Cc1ccc(S(=O)Cc2ccc(C(=O)N3CCN(C4CCCCC4)CC3)o2)cc1 (stereo not drawn),–,8.56%
COc1ccc(-n2nc(C(=O)Nc3cc(OC)c(OC)c(OC)c3)c3ccccc3c2=O)c(OC)c1,–,26.5%
O=C(NCCc1ccc(F)cc1)c1ccc2nccnc2c1,–,136%
CCCCn1nc(C(=O)Nc2cccc(C(=O)NC3CC3)c2)c2ccccc2c1=O,11.7 µM (active),–
CC(=O)c1ccc(S(=O)(=O)N2CCC3(CC2)OCCO3)cc1,–,-5.09%
O=C(CN1CCN(S(=O)(=O)c2ccc(F)cc2)CC1)Nc1ccccc1F,–,-3.52%
